# Screening data deposited in PubChem BioAssay by several laboratories.
# An excerpt weighted towards active compounds, which were near 0.98% of everything screened.
# eLon inh = inhibitors of E. coli Lon protease, primary screen, biochemical, fluorescence polarization; purified E. coli Lon protease; 360,000 tested, 0.42% active; P0A9M0; inhibition, % at 7.94 µM; in the data active = inhibition above about 13%, passing the limit was not always enough
# Keap1-Nrf2 PPI = Keap1-Nrf2 protein-protein interaction inhibitors, primary screen, biochemical, fluorescence polarization, single point. Keap1 Kelch-Nrf2 peptide fluorescence polarization, 1536-well. inhibition, % at 9.4 µM. 340,000 tested, 0.15% active. AID 504523, 2011; in the data active = inhibition above about 12%; inconclusive = no clear call, values can overlap the other calls; inactive = below about 7.3%;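 also: human Keap1 Kelch domain with fluorescein labeled Nrf2 9mer peptide probe; higher means more block of Keap1 binding to Nrf2 peptide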
# EBV gp42 inh = Epstein-Barr virus gp42 inhibitors, primary screen, biochemical, uHTS, fluorescence polarization | AID 1085, 2008 | inhibition, % (tested at 21.74 µM) | 220,000 tested, 0.42% active | Fluorescence polarization binding assay, mP read-out; in the data active = inhibition above about 50%
# Target sequence (Q1HVG2 whole entry, looked up): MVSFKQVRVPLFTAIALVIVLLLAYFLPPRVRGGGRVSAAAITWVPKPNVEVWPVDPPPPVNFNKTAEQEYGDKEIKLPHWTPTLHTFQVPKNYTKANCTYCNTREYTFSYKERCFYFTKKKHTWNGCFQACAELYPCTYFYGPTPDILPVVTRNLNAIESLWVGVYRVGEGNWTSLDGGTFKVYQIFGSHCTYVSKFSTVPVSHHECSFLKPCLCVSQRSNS
# cardiac RTF act = cardiac RTF calcium sensitivity activators, primary screen, biochemical, IANBD-TnC fluorescence, EC20 calcium; Troponin I, cardiac muscle (Homo sapiens) + Troponin T, cardiac muscle (Homo sapiens) + …; IANBD-labeled TnC RTF fluorescence at EC20 calcium; 0% EC20 calcium, 100% full calcium; activation, % at 7.2 µM; 340,000 tested, 0.24% active;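 active = activation above the mean over all tested compounds plus 3 SD, cut at about 30% in these data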;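 also: rise in fluorescence read as greater calcium sensitivity of cardiac thin filaments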
# C-LANA FP = inhibitors of KSHV C-LANA binding to DNA, primary screen, biochemical, fluorescence polarization, FAM-LBS DNA, MBP-C-LANA, single point. AID 504423, 2011. Kaposi's sarcoma herpesvirus LANA C-terminal domain (residues 932-1162) DNA binding. inhibition, % at 9 µM. 340,000 tested, 0.078% active;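 active = highest replicate inhibition at or above 60% at 9 µM, even if other replicates fall short; inactive = all replicates below 60% inhibition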
# RTF Ca sens inh = cardiac RTF calcium sensitivity inhibitors, primary screen, biochemical, IANBD-TnC fluorescence, EC70 calcium; inhibition, % at 7.15 µM; 340,000 tested, 0.12% active; AID 493244, 2011; IANBD-labeled cardiac RTF, Ca2+ fluorescence;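 active = inhibition above the mean inhibition of all tested compounds plus 3 SD, cut at about 17% in these data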;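 also: assay run at fixed EC70 calcium of 1.6 mM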
# Hits are given with their value; i = inactive; ? = inconclusive; nt = not tested or not shown.
SMILES,eLon inh,Keap1-Nrf2 PPI,EBV gp42 inh,cardiac RTF act,C-LANA FP,RTF Ca sens inh
COc1ccc(S(=O)(=O)N2CC(C)OC(C)C2)cc1C(=O)N1CCCCC1 (configuration not stated),i,i,nt,i,i,i
CN(C)c1ccc(/C=C/C(=O)c2cccc(Br)c2)cc1,i,i,144,135,i,i
CN1C(=O)c2cccc3c(S(=O)(=O)N(C)C)ccc1c23,i,i,nt,i,i,i
CCCN1C(=O)/C(=C/c2ccc(N3CCCC3)c(C)c2)NC1=S,i,i,i,68,i,i
O=S(=O)(Nc1nc2ccccc2nc1N1CCN(c2ccccn2)CC1)c1ccc(Cl)cc1,i,i,64,i,i,i
CCC(C)N1C(=O)/C(=C/c2c(NCCCOC(C)C)nc3c(C)cccn3c2=O)SC1=S (configuration not stated),i,i,130,133,i,i
Cc1ccc(Cn2cc(CN3CC(N4CCSCC4)CS3(=O)=O)nn2)cc1 (configuration not stated),i,nt,nt,nt,nt,nt
Cc1ccc(-c2ccccc2NC(=O)CCl)o1,i,i,i,i,i,i
Cc1cc(/C=C2\NC(=S)N(C)C2=O)ccc1N1CCCC1,i,i,i,87,i,i
COc1cc(/C=C2\CC/C(=C\c3cc(OC)c(OC)c(OC)c3)C2=O)cc(OC)c1OC,i,i,i,i,i,i
Cc1ccc(CNC(=O)c2cc(C3CC3)nc3c2cnn3C(C)C)cc1,i,i,nt,i,i,i
Cc1ccccc1-c1cccc([C@@H]2C[C@H]3[C@H](CON3C)CN2C(=O)CCc2ccccc2)c1,i,i,nt,i,i,i
CC[n+]1c(/C=C/C=C/N(C(C)=O)c2ccccc2)sc2ccccc21,i,i,i,421,i,i
CCCn1c(O)c(N=Nc2ccc3ccccc3n2)c2ccccc21,i,i,63,i,i,i
Cc1[nH]c2ccccc2c1/C=C/c1cc[n+](C)cc1,i,i,i,95,i,i
Cc1ccc(CNC(=O)c2cccc3c2C(=O)c2ccc(N4CCCCC4)cc2S3(=O)=O)cc1,i,i,nt,65,i,i
O=C(NCc1cccnc1)c1cc(C2CCCN(S(=O)(=O)c3cccc4cccnc34)C2)on1 (configuration not stated),i,nt,nt,nt,nt,nt
CCn1c(C)cc(C=C2C(=O)c3ccccc3C2=O)c1C,i,i,107,i,i,i
CCCc1nc2c(C)cc(Br)cn2c1Cc1ccsc1,i,nt,nt,nt,nt,nt
CSC1=NSC2=NC(=O)/C(=C/c3coc4ccc(O)cc4c3=O)C(=N)N12,i,i,63,177,i,i
CC(C)(C)N1C(=O)Cc2c1nc(N)c1c(N)nc(N3CCCCC3CO)c(C#N)c21 (configuration not stated),50,i,i,i,i,i
O=C(NCC1CCCO1)c1cccc2c1C(=O)c1ccc(N3CCC(Cc4ccccc4)CC3)cc1S2(=O)=O (configuration not stated),i,i,nt,61,i,i
Nc1ccc2c(c1)C/C(=C/c1ccco1)C2=O,i,i,98,i,i,i
O=C(NC1CCCCC1)c1cccc2c1C(=O)c1ccc(N3CCC(Cc4ccccc4)CC3)cc1S2(=O)=O,i,i,nt,90,i,i
C=CCn1c(C)c(/C=C/c2cc[n+](C)cc2)c2ccccc21,i,i,nt,114,i,i
SMILES,eLon inh,Keap1-Nrf2 PPI,EBV gp42 inh,cardiac RTF act,C-LANA FP,RTF Ca sens inh
CNc1ncnc2c1ncn2[C@@H]1O[C@H](CO)[C@@H](O)[C@H]1O,i,i,nt,i,i,i
CC(C)=CCc1c(O)ccc2c1OC(c1ccc(O)c(O)c1)CC2=O (configuration not stated),i,i,i,i,i,i
O=C(NCCN1CCOCC1)C1CC(=O)N(c2cccc(C(F)(F)F)c2)C1 (configuration not stated),i,i,nt,i,i,i
CCn1cc(/C=C/c2cc[n+](C)cc2)c2ccccc21,i,i,nt,371,i,i
Cc1cccc(N2C(=O)C(O)=C(C(=O)c3cccs3)C2c2ccc(F)cc2)n1 (configuration not stated),i,i,i,i,i,i
CCCCOc1ccccc1C1NC(=O)NC(C)=C1C(=O)OCCOC (configuration not stated),i,i,nt,i,i,i
CCCN1CC=C2C(C#N)=C(N)C(C#N)(C#N)C(c3cccc(OC)c3OC)C2C1 (configuration not stated),i,i,75,53,i,i
O=C(NN1C(=O)/C(=C/c2ccc(O)cc2)SC1=S)c1cccc(O)c1,i,i,nt,i,i,i
O=C(NN=Cc1cc(Br)c(O)c(Br)c1)c1ccccc1NS(=O)(=O)c1cccs1,i,i,nt,i,i,i
COc1ccc(C(=O)N2CCC2)cc1S(=O)(=O)NCc1ccc(Cl)cc1,i,i,nt,i,i,i
CC(C)(C)c1ccc(S(=O)(=O)N2CCc3nc4ccccc4c(C(=O)O)c3C2)cc1,i,i,nt,i,i,i
C=CCn1cc(/C=C/c2cc[n+](C)cc2)c2ccccc21,i,i,nt,170,i,i
COc1ccc2sc(-c3ccccc3OC)c(C#CC(C)(C)O)c2c1,i,i,nt,i,70,i
O=C(/C=C/c1ccco1)NC(=S)Nc1ccc(C(=O)O)cc1,i,i,nt,i,62,i
COc1ccc2c(c1)c1nc3ccccc3nc1n2Cc1ccc(OC(C)C)c(OC)c1,i,i,80,i,i,i
O=C(CCC(=O)OCC(=O)c1ccc(C(F)(F)F)cc1)OCC(=O)c1ccc(C(F)(F)F)cc1,i,nt,i,nt,nt,nt
O=C(Cn1cc(C(F)(F)F)ccc1=O)N1CCCc2ccccc21,i,i,nt,i,i,i
COc1ccc(NS(=O)(=O)c2ccc(OC)c(N(C)S(=O)(=O)c3ccc(Cl)cc3)c2)cc1,i,i,i,i,i,i
CCOc1ccc(N/C=C/C(=O)c2ccc(OC)cc2)c([N+](=O)[O-])c1,i,i,59,i,i,i
Cn1cc(/C=C2\SC(=S)N(NC(=O)c3cccc(Cl)c3)C2=O)c2ccccc21,i,i,165,45,i,i
Cn1cc(/C=C2\SC(=S)N(NC(=O)c3ccccc3)C2=O)c2ccccc21,i,i,89,70,i,i
CC(Oc1ccc2c3c(c(=O)oc2c1)CCC3)C(=O)NCc1cccnc1 (configuration not stated),i,i,nt,i,i,i
Cn1c(CNC(=O)Nc2ccccc2)nnc1SCc1ccccc1,i,i,i,i,i,i
Cc1cc(C=C2C(=O)c3ccccc3C2=O)c(C)n1-c1ccc(Cl)cc1,i,i,61,i,i,i
O=C(NCc1ccccc1Br)c1cccc2c1C(=O)c1ccc(N3CCC(Cc4ccccc4)CC3)cc1S2(=O)=O,i,i,nt,i,i,i
